Experimental data as given in PubChem BioAssay AID743398 (Broad Institute, 2014).
Screen size: about 300,000 compounds; about 3,600 (1.2%) were called active. For the sample, actives were picked, then their nearest neighbours and some compounds at random. Unmarked numbers belong to inactive results. Rule as the data show it: active = activation above about 30% (passing the limit was not always enough); inconclusive = no clear call, values can overlap the other calls.

Experiment: Wnt/beta-catenin pathway activators, primary screen, cell-based, plate reader, single point (AID 743398);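 also: 0% = neutral control wells and 100% = positive control wells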
Details: Wnt/beta-catenin reporter cell assay, activator, at 9.35 µM, stronger effect = higher value

Point of comparison: `c1ccc(C(=NNc2nc3ccccc3s2)c2ccccn2)cc1`, activation 5.23%. Against it:
- O=C(c1ccc(F)cc1)n1cc(C(=S)N2CCOCC2)c2ccccc21 — lower, -0.566%
- O=C(Cn1c(=S)nc2ccccn21)N1CCc2ccccc2C1 — higher, 17.7%
- CC(C)(C)S(=O)N1Cc2cc(C(=O)NCCCN3CCOCC3)nc(-c3cccc(-c4cc5ccccc5o4)c3)c2[C@H]1CCO (some centres not stated) — lower, -3.72%
- O=C(Nc1ncccc1O)c1ccc(C(=O)c2ccccc2)cc1 — higher, 21.2%
- O=C(Nc1ccc(C(=O)O)c(O)c1)c1ccccc1 — lower, -0.311%
- Cc1cccc2c1N(CC(=O)OC(C)C)C(=O)C2=O — lower, -1.39%
- Cc1cc(/C=C2/SC(=O)N(CC(=O)N3CCCC3)C2=O)c(C)n1C — lower, -1.52%
- COc1cccc(OCC(=O)NCCS(=O)(=O)N2CCN(c3ccccc3)CC2)c1 — lower, -0.863%
- COC(=O)c1ccc2nc(-c3ccc(OC)c(OC)c3)c(Cc3ccccc3)n2c1 — lower, -2.38%
- Clc1ccc(-c2csc(-c3ccncc3)n2)cc1 — higher, 6.51%
- COc1ccc(CC(=O)Nc2nc(-c3ccc(F)c(F)c3)cs2)cc1OC — lower, -5.88%
- COC(=O)C1=C(C)N(Cc2ccccc2C(F)(F)F)C(=NCc2ccc(C(F)(F)F)cc2)NC1c1ccc(F)cc1 (configuration not stated) — lower, -3.9%
- COCCCNC(=O)c1ccc(-c2c(C)noc2C)c2ccoc12 — lower, 3.17%
- O=C(Nc1ccc(Cl)c(C(F)(F)F)c1)C1Cc2c(-c3ccccc3Oc3ccccc3)ccnc2O1 (configuration not stated) — lower, -4.6%
- Cc1cccc2cc3c(N)c(C(=O)N4CCCc5ccccc54)sc3nc12 — lower, -13.9%
- Cc1c(C(=O)NCC2CCCO2)sc2nc(-c3ccccc3)cn12 (configuration not stated) — higher, 8.78%
- Cn1c(CCN2CCN(c3ccccn3)CC2)nc2cc(NS(=O)(=O)c3ccc(F)cc3)ccc21 — lower, -2.6%
- Cc1ccc(C(=O)Nc2nnc(-c3ccncc3)s2)o1 — lower, 2.92%
- CCc1noc(C)c1C(=O)Nc1nc2ccc(OC)cc2s1 — higher, 9.85%
- CC(C)(C)Cc1c(C2CCCCC2)nc2ccc(Br)cn12 — lower, -1.26%
- COC(=O)c1c(NC(C)=O)sc(C(=O)Nc2ccccc2OC)c1C — lower, -1.17%
- CCOC(=O)c1sc(NC(=O)COc2ncnc3ccccc23)c(C(=O)OCC)c1C — lower, -6.66%
- O=C1Nc2ccccc2C1=NN=Cc1ccco1 — lower, 0.126%
- CCOC(=O)N1CCN(C(=O)COc2ccc3oc4c(c3c2)CCCC4)CC1 — lower, -0.344%
- CCN(CC)CCCNC(=O)COc1ccc2oc3c(c2c1)CCCC3 — lower, -0.131%
- CC1(C)OC(=O)C2=C(C[C@@H](C3CCCC3)O[C@@H]2c2ccc(Cl)cc2)O1 — lower, -1.11%
- O=C(Nc1ccc(NC(=O)c2ccccc2F)cc1)c1ccccc1F — lower, -1.97%
- CN(Cc1ccccc1)S(=O)(=O)c1nnc(NC(=O)c2ccccc2F)s1 — lower, -0.354%
- COC(=O)C1=C(C)N(Cc2ccc(C(F)(F)F)cc2)C(=NCc2ccccc2)NC1c1ccccc1C(F)(F)F (configuration not stated) — lower, -11.5%
- O=C(CSc1cccc[n+]1[O-])c1ccc(-c2ccccc2)cc1 — higher, 10.1%
- Cc1ccc(Sc2cc(C(=O)c3ccccc3C(=O)O)ccc2[N+](=O)[O-])cc1 — lower, 0.926%
- CCCCNC(=O)C[C@@H]1C[C@@]2(C(=O)OCC)CCC=C2N(Cc2cccc3ccccc23)C1=O — lower, -1.83%
- CC(C)C1CCN(C(=O)C2CCC(=O)N(C3CCCCCC3)C2)CC1 (configuration not stated) — lower, 0.269%
- CCOC(=O)C1(C)CCCN(C(=O)c2cccc(Cl)c2)C1 (configuration not stated) — lower, -1.09%
- Cc1ccc(NC(=O)N2c3ccccc3SC2c2ccco2)c(C)c1 (configuration not stated) — lower, 4.58%
- COc1ccccc1N(C(=O)Cn1nnc2ccccc21)C(C(=O)NCc1ccco1)c1ccc(C)o1 (configuration not stated) — lower, -2.2%
- CCC(C)(C)NC(=O)C(c1cccn1C)N(Cc1ccc(C)cc1)C(=O)Cn1nnc2ccccc21 (configuration not stated) — lower, 0.194%
- Cc1ccc(S(=O)(=O)N(CCc2ccccc2)c2ccc3c(c2)C2CC3CCN2C(=O)OCc2ccccc2)cc1 (configuration not stated) — lower, -4.45%
- CCCCCCN1C[C@H](O)[C@@H](n2cc(C3CC3)nn2)C[C@@H]1c1ccc(Cl)cc1 — lower, 0.514%
- CN1CCCc2nc(-c3ccccc3)ccc21 — higher, 28.7%
- Nc1ncnc2c1ncn2[C@@H]1O[C@H](C(=O)N[C@@H](CCc2ccccc2)C(=O)N2CCCN(Cc3cccs3)CC2)[C@@H](O)[C@H]1O — lower, 2.88%
- CC(C)(C)CC(=O)Nc1nc(C(N)Cc2ccc(C(F)(F)F)cc2)cs1 (configuration not stated) — lower, -3.02%
- O=C(NCCOc1ccccc1)c1ccccc1F — lower, 2.79%
- O=C(CNC(=O)c1ccc(F)cc1)c1ccccc1 — higher, 12.3%
- C=CCn1nc(C(=O)OCC)cc1-c1sc(NC(=O)c2ccccc2)nc1C — lower, -1.67%
- CC1(C(=O)Nc2cccnc2)Cc2c(-c3ccccc3)ccnc2O1 (configuration not stated) — lower, -1.45%
- CCCc1cc(C(=O)Nc2ccc(C(=O)OC)cc2)cs1 — lower, 0.573%
- O=C(Nc1ccc(Cl)cn1)c1ccccc1-c1ccccc1 — lower, -0.296%
- Cc1ccc(F)c(S(=O)(=O)NC(=O)C2(C)CCN2C(=O)c2ccco2)c1 (configuration not stated) — lower, -0.487%
- C=CCN=C1NC(c2cccc(C(F)(F)F)c2)C(C(=O)OC)=C(C)N1C (configuration not stated) — lower, 1.05%
- CC(=O)c1ccc(-c2cnc3c(NC=O)cc(-c4cccc(NS(C)(=O)=O)c4)cn23)cc1 — lower, 1.57%
- C[C@@H]1ON(C)[C@H]2C[C@H]3c4cc(N5CCOCC5)ccc4CCN3C[C@@H]12 — lower, -0.66%
- CC(NC(=O)Nc1ccc2c(c1)OCO2)c1ccncc1 (configuration not stated) — higher, 9.83%
- CNS(=O)(=O)c1ccc(NC(=O)Nc2ccc3c(c2)OCO3)cc1 — higher, 26.8%
- CN(Cc1ccccc1)C(=O)CCC1CCN(C(=O)c2ccco2)CC1 — lower, -3.66%
- O=[N+]([O-])c1cc(Br)c(O)c(/C=N/Nc2nc3ccccc3s2)c1 — higher, 8.44%
- CCOC(=O)N(C)c1c(CC)nc2c(OCc3ccccc3C(=O)OC)cccn12 — lower, 4.08%
- CN(Cc1ccc(C(F)(F)F)cc1)C(=O)[C@H]1O[C@@H](n2cnc3c(N)ncnc32)[C@H](O)[C@@H]1O — lower, -3.24%
- CC1(Oc2cccc(F)c2)CCN(Cc2ccccc2OC(F)F)C1 (configuration not stated) — lower, 0.111%
- CC(=O)Nc1ccc(Nc2c3ccccc3nc3ccccc23)cc1 — lower, -1.24%
- Cc1ccc2nc(-c3ccc(NC(=O)c4cccnc4)cc3)oc2c1 — lower, 4.47%
- CCOC(=O)N1CCN(C(=O)C[C@@H]2C[C@@]3(C(=O)OC)CCCCC=C3N(CCC3=CCCCC3)C2=O)CC1 — lower, -3.76%
- COc1cccc(/C=N/Nc2ccc(Cl)nn2)c1 — higher, 10.5%
- Clc1ccc(N/N=C/c2cccs2)nn1 — lower, 3.73%
- COC(=O)c1cc2c(c3c4cc(F)ccc4n(S(=O)(=O)c4ccccc4)c13)C(=O)N(Cc1ccccc1OC)C2 — lower, -6.32%
- Cc1cccc(C(=O)OCC(=O)Nc2ccc(F)cc2)c1 — lower, -0.891%
- Cc1nn(CC(=O)Nc2ccc(F)cc2)c(=O)c2ccccc12 — lower, -0.309%
- O=C(CCCN1C(=O)C(c2ccccc2)Oc2cccnc21)Nc1ccccc1Br (configuration not stated) — lower, -1.84%
- O=C(C(=O)N1CCC(CNC(=O)c2cccnc2Cl)CC1)c1cccs1 — lower, 2.94%
- O=c1cc(Cn2nnc(-c3ccc(Cl)cc3)n2)nc2sccn12 — lower, 3.21%
- COc1ccccc1N1CCN(C(=O)Cn2nnc(-c3cccs3)n2)CC1 — lower, -9.59%
- CCOC(=O)Cn1c2c(n(-c3ccc(F)cc3)c1=O)C=C(c1ccccc1)[C@@H](C)C(C(=O)N(C)C1CCCCC1)=C2 — lower, -5.16%

With `O=C(c1ccc(F)cc1)n1c(=S)nc2ccccn21` the activation was 55.5% (active).
In the case of `O=C(NC(=O)c1ccccc1)Nc1ccccc1O`, the activation is reported as 40.2% (active).
With `Cc1cc(/C=C2/SC(=O)N(CC(=O)OC(C)C)C2=O)c(C)n1C` the activation was 32.5% (active).
For `Fc1ccc(-c2csc(-c3ccc(C4SCCS4)cc3)n2)cc1F`, the activation was 34% (active).
In the case of `Cc1c(C(=O)N2CCCc3ccccc32)sc2nc(-c3ccccc3)cn12`, the activation is reported as 51.4% (active).
With `Cc1ccc(C(=O)Nc2nc3ccc(Cl)cc3s2)o1` the activation was 36.2% (active).
With `CCC(=O)Nc1sc(C(=O)Nc2ccccc2)c(C)c1C(=O)OC` the activation was 68.1% (active).
For `O=C(COc1ccc2oc3c(c2c1)CCCC3)Nc1ccccn1`, the activation was 39.6% (active).
In the case of `O=C(Nc1nnc(-c2ccccc2F)s1)c1ccccc1F`, the activation is reported as 32.6% (active).
With `Cc1ccc(C(=O)CSc2ccccc2C(=O)O)cc1` the activation was 31.9% (active).
In the case of `COCCNC(=O)C(c1ccc(C)o1)N(Cc1ccccc1)C(=O)Cn1nnc2ccccc21` (configuration not stated), the activation is reported as 40.8% (active).
In the case of `O=C(CNC(=O)c1ccccc1F)c1ccc(Br)cc1`, the activation is reported as 39% (active).
With `CCCc1cc(C(=O)Nc2ccc(Cl)cn2)cs1` the activation was 39.5% (active).
For `Cc1cccc(NC(=O)Nc2ccc3c(c2)OCO3)n1`, the activation was 44.4% (active).
With `c1ccc2sc(NN=C3CCCC3)nc2c1` the activation was 52.4% (active).
With `CC(=O)Nc1ccc(-c2nc3ccccc3o2)cc1` the activation was 62% (active).
With `Oc1cccc(/C=N/Nc2ccc(Cl)nn2)c1O` the activation was 125% (active).
With `CCC(=O)Nc1ccc2nn(-c3ccc(F)cc3)nc2c1` the activation was 51% (active).
In the case of `Clc1cccc(Cl)c1Cn1nnc(-c2cccs2)n1`, the activation is reported as 32.4% (active).
